# Experimental data published in the supplement of paper PMC11732987, “Enantioselective OTUD7B fragment discovery through chemoproteomics screening and high-throughput optimisation” (Communications Chemistry, 2025).
# Unmarked numbers belong to inactive results.
# Key:
# Test in all cases: log2 ratio of Biotin-Ahx-Ub-VS probe labelling (fragment/DMSO); higher = less target engagement (more negative = stronger competition), active = hit call of the paper (q ≤ 0.05, log2 ratio ≤ -1)
# Details in all cases: compound concentration: 200 uM; treatment time: 3 h
# USP19 = target: T1, USP19 (UniProt O94966)
# T1 sequence (whole entry): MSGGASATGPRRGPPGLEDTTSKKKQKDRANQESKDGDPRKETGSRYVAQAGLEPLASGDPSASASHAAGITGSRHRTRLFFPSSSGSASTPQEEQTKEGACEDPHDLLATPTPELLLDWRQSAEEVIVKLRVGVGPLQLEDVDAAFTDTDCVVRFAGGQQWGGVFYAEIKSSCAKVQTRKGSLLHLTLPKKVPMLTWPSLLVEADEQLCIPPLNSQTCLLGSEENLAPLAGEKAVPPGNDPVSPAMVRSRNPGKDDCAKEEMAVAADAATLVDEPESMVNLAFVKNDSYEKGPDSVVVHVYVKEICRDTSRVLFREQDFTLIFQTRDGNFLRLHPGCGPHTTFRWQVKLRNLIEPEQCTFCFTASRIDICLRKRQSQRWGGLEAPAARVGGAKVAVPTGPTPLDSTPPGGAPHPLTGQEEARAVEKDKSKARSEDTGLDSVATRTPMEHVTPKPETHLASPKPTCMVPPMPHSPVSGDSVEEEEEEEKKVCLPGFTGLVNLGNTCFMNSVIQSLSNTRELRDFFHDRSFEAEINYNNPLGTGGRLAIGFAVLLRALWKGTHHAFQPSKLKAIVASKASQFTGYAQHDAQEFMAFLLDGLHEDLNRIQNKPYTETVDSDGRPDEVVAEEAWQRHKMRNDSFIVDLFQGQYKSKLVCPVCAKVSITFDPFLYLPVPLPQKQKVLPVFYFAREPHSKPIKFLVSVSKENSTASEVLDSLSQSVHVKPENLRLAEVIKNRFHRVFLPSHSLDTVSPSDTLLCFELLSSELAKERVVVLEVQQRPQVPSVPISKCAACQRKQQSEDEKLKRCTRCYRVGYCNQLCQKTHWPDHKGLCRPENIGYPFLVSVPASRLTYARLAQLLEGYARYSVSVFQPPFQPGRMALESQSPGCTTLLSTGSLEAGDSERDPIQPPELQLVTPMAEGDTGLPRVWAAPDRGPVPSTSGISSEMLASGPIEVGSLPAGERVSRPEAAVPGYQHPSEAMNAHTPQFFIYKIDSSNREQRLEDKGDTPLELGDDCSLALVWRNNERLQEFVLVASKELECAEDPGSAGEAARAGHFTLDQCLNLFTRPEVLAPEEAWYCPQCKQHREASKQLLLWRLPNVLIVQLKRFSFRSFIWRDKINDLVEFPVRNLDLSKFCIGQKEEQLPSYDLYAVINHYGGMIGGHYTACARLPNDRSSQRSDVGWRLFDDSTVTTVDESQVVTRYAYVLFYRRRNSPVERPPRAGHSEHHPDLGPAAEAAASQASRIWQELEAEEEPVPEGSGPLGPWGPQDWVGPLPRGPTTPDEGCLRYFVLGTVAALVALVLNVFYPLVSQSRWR
# Method in brief: (§1)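 HEK293T lysate, 495 µg per sample in Tris/CHAPS/IGEPAL buffer with protease inhibitors, was treated in triplicate with fragment at 200 µM or vehicle for 3 h and then with Biotin-Ahx-Ub-VS at 0.5 µM final for 1 h. Labelled DUBs were NeutrAvidin-enriched, digested with LysC and trypsin, and run by diaPASEF LC-MS/MS. Spectronaut label-free quantities were global-median-normalised, and values are average log2 fragment/vehicle ratios by unpaired t-test on proteins with ≥2 unique peptides.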
# USP24 = USP24 (UniProt Q9UPU5)
# Method in brief: as §1
# USP25 = target: T2, USP25 (UniProt Q9UHP3)
# T2 sequence (whole entry): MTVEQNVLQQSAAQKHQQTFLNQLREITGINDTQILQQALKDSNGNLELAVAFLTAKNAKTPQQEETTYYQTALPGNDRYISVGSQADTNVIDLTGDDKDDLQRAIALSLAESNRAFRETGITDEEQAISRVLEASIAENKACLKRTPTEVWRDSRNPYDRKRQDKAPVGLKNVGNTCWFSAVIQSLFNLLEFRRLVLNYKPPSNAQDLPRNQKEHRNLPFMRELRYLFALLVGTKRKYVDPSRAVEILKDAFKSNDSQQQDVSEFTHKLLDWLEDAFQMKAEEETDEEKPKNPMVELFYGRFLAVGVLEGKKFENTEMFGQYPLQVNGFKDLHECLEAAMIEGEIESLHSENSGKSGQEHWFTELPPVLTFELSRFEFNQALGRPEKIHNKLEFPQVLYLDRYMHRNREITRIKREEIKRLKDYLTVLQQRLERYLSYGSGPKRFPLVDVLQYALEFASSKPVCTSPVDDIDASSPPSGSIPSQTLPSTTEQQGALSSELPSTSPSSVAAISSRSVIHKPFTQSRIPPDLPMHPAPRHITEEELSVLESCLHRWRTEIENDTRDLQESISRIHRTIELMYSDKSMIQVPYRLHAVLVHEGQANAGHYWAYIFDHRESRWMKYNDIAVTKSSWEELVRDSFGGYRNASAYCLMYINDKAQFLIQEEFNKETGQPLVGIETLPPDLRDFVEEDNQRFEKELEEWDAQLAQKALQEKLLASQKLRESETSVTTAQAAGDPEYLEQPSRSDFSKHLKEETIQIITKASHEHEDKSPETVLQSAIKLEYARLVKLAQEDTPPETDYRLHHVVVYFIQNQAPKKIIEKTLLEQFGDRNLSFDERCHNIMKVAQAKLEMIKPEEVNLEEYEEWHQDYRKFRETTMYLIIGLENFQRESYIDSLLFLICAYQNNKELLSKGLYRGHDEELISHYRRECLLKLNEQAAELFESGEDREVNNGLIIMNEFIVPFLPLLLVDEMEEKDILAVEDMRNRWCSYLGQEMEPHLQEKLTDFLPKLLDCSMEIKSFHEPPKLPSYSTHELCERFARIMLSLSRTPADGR
# Method in brief: as §1
# USP28 = target: T3, USP28 (UniProt Q96RU2)
# T3 sequence (whole entry): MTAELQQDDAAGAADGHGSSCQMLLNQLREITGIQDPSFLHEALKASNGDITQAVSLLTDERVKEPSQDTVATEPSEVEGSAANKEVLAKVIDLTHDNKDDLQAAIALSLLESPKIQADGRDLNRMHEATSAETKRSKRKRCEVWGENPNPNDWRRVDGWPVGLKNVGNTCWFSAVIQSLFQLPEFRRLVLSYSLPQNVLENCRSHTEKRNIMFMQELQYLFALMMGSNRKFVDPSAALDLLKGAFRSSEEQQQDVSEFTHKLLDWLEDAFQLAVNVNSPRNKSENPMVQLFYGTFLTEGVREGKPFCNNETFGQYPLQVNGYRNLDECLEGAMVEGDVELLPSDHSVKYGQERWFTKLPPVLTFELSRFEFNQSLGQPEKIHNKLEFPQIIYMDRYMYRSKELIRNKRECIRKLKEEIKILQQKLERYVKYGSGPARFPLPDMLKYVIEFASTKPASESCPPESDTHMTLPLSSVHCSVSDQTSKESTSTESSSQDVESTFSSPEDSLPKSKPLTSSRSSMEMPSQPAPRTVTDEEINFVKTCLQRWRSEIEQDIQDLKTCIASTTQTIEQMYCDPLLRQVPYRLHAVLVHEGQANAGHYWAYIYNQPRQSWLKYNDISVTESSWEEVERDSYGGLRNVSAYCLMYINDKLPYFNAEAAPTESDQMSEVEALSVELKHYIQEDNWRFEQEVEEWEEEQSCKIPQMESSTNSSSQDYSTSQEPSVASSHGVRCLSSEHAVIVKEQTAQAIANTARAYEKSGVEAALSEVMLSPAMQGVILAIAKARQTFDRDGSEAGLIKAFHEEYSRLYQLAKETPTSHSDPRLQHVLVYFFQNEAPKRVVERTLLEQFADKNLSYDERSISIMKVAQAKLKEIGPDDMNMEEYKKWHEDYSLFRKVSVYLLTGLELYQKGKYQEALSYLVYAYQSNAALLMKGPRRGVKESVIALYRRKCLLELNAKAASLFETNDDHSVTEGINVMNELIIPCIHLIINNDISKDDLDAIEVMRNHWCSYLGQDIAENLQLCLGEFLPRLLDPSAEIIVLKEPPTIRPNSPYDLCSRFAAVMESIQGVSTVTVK
# Method in brief: as §1
# Sequence of USP24 (Q9UPU5 whole entry): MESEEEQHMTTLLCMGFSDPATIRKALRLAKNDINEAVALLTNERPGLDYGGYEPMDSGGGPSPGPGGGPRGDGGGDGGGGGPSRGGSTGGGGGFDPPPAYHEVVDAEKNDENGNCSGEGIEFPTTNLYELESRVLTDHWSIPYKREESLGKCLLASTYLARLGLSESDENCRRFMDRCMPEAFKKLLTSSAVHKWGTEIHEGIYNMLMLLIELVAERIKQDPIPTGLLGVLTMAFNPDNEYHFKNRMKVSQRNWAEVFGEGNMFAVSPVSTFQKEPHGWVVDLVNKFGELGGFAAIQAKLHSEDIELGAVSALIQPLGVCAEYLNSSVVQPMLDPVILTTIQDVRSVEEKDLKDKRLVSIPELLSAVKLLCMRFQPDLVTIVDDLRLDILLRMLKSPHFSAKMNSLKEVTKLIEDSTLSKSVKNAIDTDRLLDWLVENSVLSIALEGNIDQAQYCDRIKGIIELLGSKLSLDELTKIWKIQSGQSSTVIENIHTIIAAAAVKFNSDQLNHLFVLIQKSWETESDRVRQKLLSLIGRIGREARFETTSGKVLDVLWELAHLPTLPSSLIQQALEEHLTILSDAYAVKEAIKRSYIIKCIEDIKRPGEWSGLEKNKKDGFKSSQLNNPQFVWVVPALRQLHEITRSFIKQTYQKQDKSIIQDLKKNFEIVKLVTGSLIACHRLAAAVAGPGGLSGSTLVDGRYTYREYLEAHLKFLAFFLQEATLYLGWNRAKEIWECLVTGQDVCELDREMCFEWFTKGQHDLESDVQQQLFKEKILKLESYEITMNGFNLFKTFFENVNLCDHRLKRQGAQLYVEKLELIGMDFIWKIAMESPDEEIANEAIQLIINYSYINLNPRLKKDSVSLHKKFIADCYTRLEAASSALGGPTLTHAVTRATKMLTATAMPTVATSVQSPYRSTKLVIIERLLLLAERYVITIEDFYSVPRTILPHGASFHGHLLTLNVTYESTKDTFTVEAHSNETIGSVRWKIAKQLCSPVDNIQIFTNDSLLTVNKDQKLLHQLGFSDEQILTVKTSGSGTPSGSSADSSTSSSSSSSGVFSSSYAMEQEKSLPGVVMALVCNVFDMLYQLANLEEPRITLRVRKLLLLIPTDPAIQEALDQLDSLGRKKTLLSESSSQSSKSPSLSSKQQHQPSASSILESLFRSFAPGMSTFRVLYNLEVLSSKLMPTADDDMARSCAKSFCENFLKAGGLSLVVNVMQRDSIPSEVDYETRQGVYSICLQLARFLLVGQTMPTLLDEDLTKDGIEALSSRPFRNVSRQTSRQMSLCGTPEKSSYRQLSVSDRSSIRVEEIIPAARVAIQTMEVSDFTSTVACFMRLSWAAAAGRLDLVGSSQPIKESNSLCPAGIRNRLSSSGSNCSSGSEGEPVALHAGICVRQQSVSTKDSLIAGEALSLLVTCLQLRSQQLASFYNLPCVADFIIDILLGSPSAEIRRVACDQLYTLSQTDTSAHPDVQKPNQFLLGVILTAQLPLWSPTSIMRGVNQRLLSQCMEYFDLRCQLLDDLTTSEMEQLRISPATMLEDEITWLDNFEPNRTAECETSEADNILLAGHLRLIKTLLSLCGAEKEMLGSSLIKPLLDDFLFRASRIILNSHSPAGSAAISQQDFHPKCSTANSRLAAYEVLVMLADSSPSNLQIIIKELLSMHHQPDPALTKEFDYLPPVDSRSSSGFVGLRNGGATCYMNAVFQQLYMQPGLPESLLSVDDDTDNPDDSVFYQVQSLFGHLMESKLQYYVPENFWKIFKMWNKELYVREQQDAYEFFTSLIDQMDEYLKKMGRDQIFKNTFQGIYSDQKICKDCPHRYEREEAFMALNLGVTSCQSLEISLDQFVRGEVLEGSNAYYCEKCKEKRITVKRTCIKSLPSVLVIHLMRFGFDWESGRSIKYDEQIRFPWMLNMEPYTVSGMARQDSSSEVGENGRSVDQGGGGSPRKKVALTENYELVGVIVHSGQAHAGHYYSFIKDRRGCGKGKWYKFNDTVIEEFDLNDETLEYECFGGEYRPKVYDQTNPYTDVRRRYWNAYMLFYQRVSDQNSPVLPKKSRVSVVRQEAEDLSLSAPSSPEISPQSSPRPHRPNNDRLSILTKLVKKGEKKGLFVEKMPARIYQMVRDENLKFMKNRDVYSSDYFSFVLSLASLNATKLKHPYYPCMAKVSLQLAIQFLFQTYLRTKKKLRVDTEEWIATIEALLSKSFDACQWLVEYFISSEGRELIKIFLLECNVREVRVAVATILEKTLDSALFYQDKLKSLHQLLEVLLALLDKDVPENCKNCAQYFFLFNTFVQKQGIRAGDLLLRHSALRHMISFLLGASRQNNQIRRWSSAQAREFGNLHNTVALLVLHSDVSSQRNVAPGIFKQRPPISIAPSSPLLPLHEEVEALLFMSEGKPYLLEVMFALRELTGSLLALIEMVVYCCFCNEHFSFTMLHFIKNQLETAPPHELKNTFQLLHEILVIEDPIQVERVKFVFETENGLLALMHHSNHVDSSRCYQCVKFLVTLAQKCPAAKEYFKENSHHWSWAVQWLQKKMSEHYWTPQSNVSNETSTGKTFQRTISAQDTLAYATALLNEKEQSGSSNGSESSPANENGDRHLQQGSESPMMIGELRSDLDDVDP
structure (smiles),measurement,setting,value
Cc1cc(NC(=O)CCl)n(-c2ccccc2)n1,log2 ratio of Biotin-Ahx-Ub-VS probe labelling,USP19,-0.106
same,log2 ratio of Biotin-Ahx-Ub-VS probe labelling,USP24,-0.201
same,log2 ratio of Biotin-Ahx-Ub-VS probe labelling,USP25,-0.721
same,log2 ratio of Biotin-Ahx-Ub-VS probe labelling,USP28,-1.03 (active)
